PubChem BioAssay (Tox21)
Results filed as inconclusive are left out. A call without a number means that no potency is given here. The source made the active and inactive calls. The call rests on the fitted dose curve; in most records, active means well fitted cell-killing curve with a large enough effect in the repeat runs; inconclusive means weak or mixed curves, or effect the other way; inactive means no such curve, though single readings can be large or run the other way.

test: Caspase-3/7 induction in CHO-K1 cells by small molecules, qHTS cell viability counter screen (AID 1346979); conditions: CellTiter-Fluor fluorescence, 17 h; series mostly up to 92.4 µM; further: nearly all actives have a fitted effect of over 35% in size
Source text: National Center for Advancing Translational Sciences [NCATS]
NIH Chemical Genomics Center [NCGC]
U.S. Environmental Protection Agency [EPA]
National Institutes of Environmental Health Sciences [NIEHS]
National Toxicology Program [NTP]
U.S. Food and Drug Administration [FDA]
Apoptosis is a process of programmed cell death and plays a central role in the development of multicellular organisms. It is a highly regulated process and induces cell death by activating caspases, which are the members of cysteine aspartic acid-specific protease (caspase) family. Caspases involved in apoptosis are classified by their mechanism of action as initiator caspases (caspase-2, -8, -9 and -10) and executioner caspases (caspase-3, -6, and -7). Inhibition of apoptosis results in number of cancers, autoimmune diseases, inflammatory diseases and viral infection. To identify small molecule compounds that induce apoptosis, a homogeneous, luminescent Caspase-Glo 3/7 assay was used. Wild type CHO-K1 cells were used to screen Tox21 libraries for identifying caspase-3/7 activity inducers. Also cytotoxicity of the compounds was tested in parallel by measuring the cell viability using CellTiter-Fluor assay system in the same wells.
Tox21 Assay Protocol Summary:
CHO-K1 cells were dispensed at 1,500 per well in 5uL of culture medium into white solid bottom 1536-well plates (Corning Life Sciences, Corning, NY) using a Multidrop Combi (Thermo Scientific, Waltham, MA) dispenser. The assay plates were incubated at 37 C and 5% CO2 for 5hr, and then 23nL of compounds dissolved in DMSO and positive control were transferred using a Pintool station (Wako, San Diego, CA). The assay plates were incubated at 37C and 5% CO2 for 17hr. For cytotoxicity read, after 16hr incubation at 37C, 1uL CellTiter-Fluor reagent (Promega Corporation, Madison, WI) was added to each well of the assay plates using Flying Reagent Dispenser (FRD, Aurora Discovery, San Diego, CA). After 1hr incubation at 37C and 5% CO2, the fluorescence signal was quantified using a ViewLux plate reader (PerkinElmer, Shelton, CT).
Potency means the concentration at half of the fitted maximal effect.

SMILES | Potency | activity change, negative = cytotoxicity
CC1(CO)CN(c2ccccc2)NC1=O (stereo not given) | inactive | –
O=C(c1ccc(O)cc1)c1ccc(O)c(O)c1O | 61.4 µM (active) | –
CCN(CC)CC(=O)Nc1c(C)cccc1C | inactive | –
Nc1cccc(O)c1 | inactive | –
CN=C(NC#N)Nc1ccc(C2=NNC(=O)CC2C)cc1 (stereo not given) | inactive | –
CCOC(=O)[C@H](CCc1ccccc1)N[C@@H](C)C(=O)N1C(=O)N(C)C[C@H]1C(=O)O | inactive | –
N#Cc1ccc(C(=O)O)cc1 | inactive | –
CCCCCCCCSCC | inactive | –
CCCCCCCCC1CCC(=O)O1 (stereo not given) | inactive | –
NS(=O)(=O)c1ccc(NC(=O)CCC(=O)O)cc1 | inactive | –
Nc1ccc([N+](=O)[O-])c(N)c1 | 53.1 µM (active) | –
Cc1cc2cc3c(C)cc(=O)oc3c(C)c2o1 | inactive | –
CC(=O)c1ccc2c(c1)Cc1ccccc1-2 | inactive | –
Oc1cn2c(n1)Nc1ccc(Cl)c(Cl)c1C2 | – | -2.03% [at 19 µM] (inactive)
C=C(C)C(=O)OCCOP(=O)(O)OCCOC(=O)C(=C)C | inactive | –
COc1ccc(S(=O)(=O)N2c3ccc(Cl)cc3[C@@](O)(c3ccccc3Cl)[C@H]2C(=O)N2CCC[C@@H]2C(N)=O)cc1OC | inactive | –
C=C1CC/C=C(\C)CC[C@@H]2[C@@H]1CC2(C)C | inactive | –
OCCN(CCO)c1cccc(Cl)c1 | inactive | –
O=Cc1ccc(Cl)c(Cl)c1 | inactive | –
NC(CO)C(=O)NNCc1ccc(O)c(O)c1O (stereo not given) | inactive | –

SMILES | Potency | activity change, negative = cytotoxicity
COCCOCCOCCOCCOCCO | inactive | –
Nc1ccc(S(=O)(=O)Nc2ccc(Cl)nn2)cc1 | inactive | –
CCC(CC)CO | inactive | –
O=C(OCC(COC(=O)c1cccnc1)(COC(=O)c1cccnc1)COC(=O)c1cccnc1)c1cccnc1 | inactive | –
Cc1nc2n(c(=O)c1CCN1CCC(c3noc4cc(F)ccc34)CC1)CCC[C@H]2O | – | 8.49% [at 19 µM] (inactive)
CC(C)(C)OC(=O)c1ccc(O)cc1 | inactive | –
CCCCN | inactive | –
CCCCCCCC/C=C\CCCCCCCC(=O)OCCCC | – | 3.24% [at 19 µM] (inactive)
Cc1c(I)c(=O)n(-c2ccccc2)n1C | inactive | –
Cc1cccc2nccnc12 | inactive | –
COc1cc2c(cc1OC)[C@@H]1CC(=O)[C@@H](CC(C)C)CN1CC2 | inactive | –
C=Cc1ccccn1 | inactive | –
CCC(C)NC(N)=O (stereo not given) | inactive | –
CC(N)C(=O)OC(C)(C)Cc1ccc(Cl)cc1 (stereo not given) | inactive | –
COC(=O)c1ccccc1C(=O)c1ccc(OCCN2CCCCC2)cc1 | inactive | –
CCC(C=O)CC | inactive | –
O=C(CS(=O)Cc1ccco1)NC/C=C\COc1cc(CN2CCCCC2)ccn1 (stereo not given) | inactive | –
CC(C)CC(C)CC(C)CC(C)COC(=O)c1ccccc1C(=O)OCC(C)CC(C)CC(C)CC(C)C (stereo not given) | inactive | –
COc1ccc(Br)c(C)c1 | inactive | –
CC(C)CCCCOC(=O)c1ccccc1C(=O)OCCCCC(C)C | inactive | –
